Results filed as inconclusive are left out. A call without a number means that no potency is given here. Active and inactive are the calls of the source. Calls follow the shape of the dose curve; as a rule, active = well fitted inhibition curve with a large enough effect; inconclusive = small, poorly fitted or top-dose-only effect; inactive = no such curve, though single readings can be large or run the other way.
Potency is read from the fitted curve at half-maximal effect.

The test deals with Retinaldehyde dehydrogenase 3 (Homo sapiens) (UniProt P47895). Kind of test: qHTS for Inhibitors of the Aldehyde Dehydrogenase Family (ALDH1A3) Primary screen (AID 2061315). As to conditions: ALDH inhibition qHTS; series mostly up to 56 µM. In general terms: Quantitative high-throughput screening tests each substance at several concentrations.
With `COc1cc(C2Oc3c(OC)cc(CCCO[C@@H]4O[C@H](CO)[C@@H](O)[C@H](O)[C@H]4O)cc3C2CO)ccc1O` (stereo partly specified), the Potency result is “inactive”.

On to `N#Cc1ccc2[nH]cc(CCCCN3CCN(c4ccc5oc(C(N)=O)cc5c4)CC3)c2c1`, for which the Potency result was “inactive”.

As to `Cn1cc(-c2ccc3ncc(Cc4ccc5ncccc5c4)n3n2)cn1`, the Potency result was “inactive”.

With `C=CC(=O)N1CCN(C(=O)CNc2cc(I)c(Cl)cc2O)CC1`, the Potency was 2820 nM (active).

Regarding `C=CC(=O)Nc1cccc(Nc2nc(Nc3ccc(Oc4ccnc(C(=O)NC)c4)cc3)ncc2F)c1`, the Potency result is “inactive”.

As to `OCC(O)C(c1c[nH]c2ccccc12)c1c[nH]c2ccccc12` (stereo unspecified), the Potency entry was “inactive”.

For `COc1ccc(-c2c(-c3cc(C(=O)O)ccn3)ncn2C)cc1`, the Potency result was “inactive”.

Turning to `Oc1ccc(Nc2nc(-c3ccc(Cl)cc3)cs2)cc1`, the Potency entry is “inactive”.

With `COCC(=O)NC/C=C/c1ccc2ncnc(Nc3ccc(Oc4ccc(C)nc4)c(C)c3)c2c1`, the Potency result was “inactive”.

Turning to `CCN(Cc1cc(Nc2nc(C)cn3c(-c4cn[nH]c4)cnc23)sn1)C(C)(C)CO`, the Potency entry was “inactive”.

Turning to `OC[C@@]1(O)CO[C@@H](OC[C@H]2O[C@@H](Oc3c[nH]c4ccccc34)[C@H](O)[C@@H](O)[C@@H]2O)[C@@H]1O`, the Potency entry was “inactive”.

For `C[C@@H]1O[C@@H](O[C@H]2[C@H](O[C@H]3CO[C@@H](O[C@H]4CC[C@@]5(C)C(CC[C@]6(C)C5CC[C@]57OC[C@@]8(CC[C@](C)(CO)CC85)[C@H](O)C[C@]76C)C4(C)C)[C@H](O[C@@H]4O[C@H](CO)[C@@H](O)[C@H](O)[C@H]4O)[C@H]3O)O[C@H](CO)[C@@H](O)[C@@H]2O)[C@H](O)[C@H](O)[C@H]1O` (stereo partly specified), the Potency result was “inactive”.

Consider `C/C=C/C=C/c1cc2c(C=O)c(O)c(CC=C(C)C)cc2o1`, for which the Potency result was “inactive”.

In the case of `C=C1C(=O)OC2C1CCC(=C)C1CC(OC(C)=O)C(=C)C12` (stereo unspecified), the Potency result was “inactive”.

With `CC1=CC(=O)C(=C(C)C)CC2C(C)(O)CCC12O` (stereo unspecified), the Potency result is “inactive”.

Consider `O=C(O)c1cc(O[C@@H]2O[C@H](CO[C@@H]3OC[C@@H](O)[C@H](O)[C@H]3O)[C@@H](O)[C@H](O)[C@H]2O)c2ccccc2c1O`, for which the Potency is 2820 nM (active).

With `O=C(NCC(=O)N1CCCC1)Nc1ccc2ccccc2c1`, the Potency is 2820 nM (active).

As to `O=c1nc(-c2ccccn2)sc2ccccc12`, the Potency result was “inactive”.

For the molecule `CC1=C2CC3C(CCC3(C)O)C(C)(O)CC2OC1=O` (stereo unspecified), the Potency result is “inactive”.

In the case of `CC1(C)O[C@@]2(C)CC[C@@H]1C[C@@H]2OC1OC(CO)C(O)C(O)C1O` (stereo partly specified), the Potency result is “inactive”.

For the molecule `Cc1[nH]c(/C=C2\C(=O)Nc3cc(-c4ccccc4)ccc32)c(C)c1CCC(=O)O`, the Potency result was “inactive”.

Regarding `Cc1ccc(CN2CCNCC2)cc1NC(=O)CNc1ccc(F)c(F)c1`, the Potency result is “inactive”.

Turning to `Cn1cc(-c2ccncc2)c(-c2ccc(OCc3ccc4ccccc4n3)cc2)n1`, the Potency result was “inactive”.

As to `CC(C)=C1CC2C(CCC2(C)O)C(C)(O)CC1=O` (stereo unspecified), the Potency result was “inactive”.

As to `C=C1C(O)CCC2(C)CC3(OC)OC(=O)C(C)=C3CC12` (stereo unspecified), the Potency result was “inactive”.

With `C=C1C(=O)OC2CC(C)=C(C(C)CCCO)C(O)C12` (stereo unspecified), the Potency entry is “inactive”.

The record behind these values is PubChem BioAssay (NCATS).
